Structures are written as SMILES. Active and inactive are the calls of the source. The calls were made as follows: active = hit-call score of the fitted dose curve at least 0.9, where 1 is the maximum; inactive = score below 0.9.

This experiment can be described thus: IUF_NPC1a_proliferation_area_72hr: Leibniz Research Institute for Environmental Medicine (IUF) 72-hour Neural Progenitor Cell Proliferation Area Assay (NPC1a) (AID 2284208). The method, then:
IUF_NPC1 is a cell-based, multiplexed assay that uses hNPC, a human primary neural progenitor cells, with measurements taken at 72 hours after chemical dosing in a 96-well plate. Human neural progenitor cells (hNPC) are generated from human fetal brain cortex at gestational week (GW) 16-19. Grown in suspension culture and under proliferative conditions (proliferation media and growth factors), these cells represent neural progenitor cell proliferation. In the NPC1 assay, hNPC's are exposed to the test compound for 72h. Cell proliferation is assessed as an increase in sphere area using automated phase contrast imaging and as incorporation of Bromodeoxyuridine (BrdU) during DNA synthesis using a luminescence-based cell proliferation ELISA. In parallel, the cell viability is assessed using an alamar blue viability assay and the cytotoxicity using a lactate dehydrogenase dependent membrane integrity assay.IUF_NPC1a_proliferation_area_72hr is one of 4 assay components measured from the IUF_NPC1 assay. It is designed to measure cell proliferation as assessed by an increase in sphere area over 72 h using automated phase contrast imaging.Data from the IUF_NPC1a_proliferation_area component was analyzed at the endpoint IUF_NPC1a_proliferation_area in the positive analysis fitting direction relative to DMSO as the negative control and baseline of activity. Using a type of growth reporter, gain or loss-of-signal activity can be used to understand cell proliferation effects.
After the cell expansion period, the cells are cultured for up to four weeks in which they are passaged every week. Between one to three days after passaging, depending on the size chosen for passaging, spheres at a size of 0.3 mm are used in the assay. For the assessment of neural progenitor cell proliferation, the spheres are plated in poly-Hema coated 96-well U-bottom plates filled with proliferation medium containing growth factors (EGF and FGF). One 0.25 - 0.35 mm big sphere is plated in the middle of each well. Within 3 days NPCs proliferate and grow in size. Cultivation during the test method is performed at 37C and 5% CO2 at a pH of 7.2-7.6. As a positive control, spheres are cultivated in the absence of growth factors (EGF and FGF), which dramatically reduces proliferation. Exposure starts on the plating day (day 0) and is continued over three days, without chemical renewal, until the experiment is terminated. The assay is terminated by the assessment of cell viability, cytotoxicity, and proliferation by BrdU. All endpoints are generated from the same experimental run and from each well/sphere in the 96-well plate.
As to `C[C@@H]1CCO[C@H]2Cn3cc(C(=O)NCc4ccc(F)cc4F)c(=O)c(O)c3C(=O)N12`, the molecule was called inactive.

Regarding `Cc1[nH]n(C)c(=O)c1C(=O)c1ccc(C(F)(F)F)cc1S(C)(=O)=O`, the call was inactive. As to `C[C@@H]1CC[C@@H](C(C)(C)O)[C@H](O)C1`, the molecule was called inactive. Same read-out and setting: the same measure for `O=C1CC2(CCCC2)CC(=O)N1CCCCN1CCN(c2ncccn2)CC1`: “inactive”. Take `CCCCCC(C)(CC)C(=O)NC` (centres undefined): the call was inactive.

As usually defined, the AC50 is the concentration at which the activity in the assay is half-maximal. As to `CN(C)CCCn1cc(C2=C(c3c[nH]c4ccccc34)C(=O)NC2=O)c2ccccc21`, the AC50 is 11.6 µM (active). For `CC(=O)N[C@@H](CC(=O)O)C(=O)O`, the call was inactive.

As for `BrC1CC(Br)CC(Br)CC(Br)CC(Br)CC(Br)C1` (centres undefined), the result was inactive. On to `CCCCOCCOP(=O)(O)OCCOCCCC`, for which the molecule was classed as inactive. On to `CCc1ccccc1`, for which the molecule was classed as inactive.

As to `CC(C)O`, the result was inactive. Turning to `CCCCCC=C(C)C(CC)CCO` (centres undefined), the result was inactive. On the same count and under the same terms, the same measure for `CC(CNC(=S)[S-])NC(=S)[S-].[Zn+2]` (centres undefined): “inactive”; for `CC(C)c1nn(C(=O)NC(C)(C)C)c(=O)n1N`: “inactive”.

These data come from PubChem BioAssay (EPA / NIEHS).
